Inconclusive results are not listed. Calls of active or inactive are those of the source. Rule for the calls, unless noted: active = hit-call score of the fitted dose curve at least 0.9, where 1 is the maximum; inactive = score below 0.9.
Columns and labels:
[1] = tested on: Sodium/Iodide Symporter (NIS), SLC5A5 (gene 6528); assay: CPHEA_Stoker_NIS_Inhibition_RAIU: CPHEA's Radioactive Iodide Uptake (RAIU) Assay for Sodium/Iodide Symporter (NIS) Inhibition, Stoker and Laws Labs (AID 2283841; active = hit-call score of the fitted dose curve at least 0.9, where 1 is the maximum)
Method in brief: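 Iodide uptake read as CPM of intracellular 125I (final 329 pM) after 2 h room-temperature exposure in HEPES-buffered HBSS, pH 7.4. Human NIS-expressing HEK293T cells; six concentrations 0.001–100 uM, 0.5% DMSO, normalised to DMSO wells.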

[2] = CPHEA_Stoker_NIS_Cytotoxicity: Cytotoxicity Assessment for CPHEA's Radioactive Iodide Uptake (RAIU) Assay for Sodium/Iodide Symporter (NIS) Inhibition, Stoker and Laws Labs (AID 2283897; active = hit-call score of the fitted dose curve at least 0.9, where 1 is the maximum)
Method in brief: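 CellTiter-Glo ATP luminescence gauged viability in HEK293T cells expressing human NIS after 2 h chemical exposure. Concentrations ran 0.001–100 uM in 0.5% DMSO; DMSO served as baseline for the loss-of-signal fit.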

[3] = CEETOX_H295R_11DCORT_noMTC: CeeTox H295R High-throughput Steroidogenesis Assay for 11-Deoxycortisol (11DCORT), maximum tolerated concentration (MTC) filtered results only (AID 2283911); details: actives raise or lower the signal
Method in brief: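 H295R, OECD 456-based; 10 uM forskolin 48 h → compound (0.1% DMSO) 48 h → medium extracted, 11DCORT by LC-MS/MS. Gain/loss vs DMSO control, all concentrations kept regardless of MTT viability.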

[4] = CEETOX_H295R_OHPREG_noMTC: CeeTox H295R High-throughput Steroidogenesis Assay for OH-Pregnenolone (OHPREG), maximum tolerated concentration (MTC) filtered results only (AID 2283912); details: actives raise or lower the signal
Method in brief: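 H295R human adrenal cells, forskolin-prestimulated (10 uM, 48 h), then exposed to test chemical in 0.1% DMSO for 48 h. 17alpha-hydroxypregnenolone in medium measured by HPLC-MS/MS after MTBE extraction; bidirectional fit versus DMSO, concentrations not MTC-filtered.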

[5] = CEETOX_H295R_OHPROG_noMTC: CeeTox H295R High-throughput Steroidogenesis Assay for OH-Progesterone (OHPROG), maximum tolerated concentration (MTC) filtered results only (AID 2283914); details: actives raise or lower the signal
Method in brief: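 H295R human adrenal cells prestimulated 48 h with 10 uM forskolin, then exposed 48 h to test chemical (0.1% DMSO final). Medium 17alpha-hydroxyprogesterone extracted with MTBE, quantified by HPLC-MS/MS; bidirectional fit versus DMSO, concentrations not MTC-filtered.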

[6] = CEETOX_H295R_ANDR_noMTC: CeeTox H295R High-throughput Steroidogenesis Assay for Androstenedione (ANDR), maximum tolerated concentration (MTC) filtered results only (AID 2283915); details: actives raise or lower the signal
Method in brief: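 H295R cells, passage 10 or below, prestimulated 48 h with 10 uM forskolin, then exposed 48 h to chemical in 0.1% DMSO. Medium androstenedione extracted with MTBE, quantified by HPLC-MS/MS; concentrations not MTC-filtered; bidirectional fit versus DMSO.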

[7] = CEETOX_H295R_CORTISOL_noMTC: CeeTox H295R High-throughput Steroidogenesis Assay for Cortisol, maximum tolerated concentration (MTC) filtered results only (AID 2283916); details: actives raise or lower the signal
Method in brief: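 H295R adrenal cells were pre-stimulated 48 h with 10 uM forskolin, then exposed 48 h to test chemical in 0.1% DMSO. Medium cortisol was measured by MTBE extraction and HPLC-MS/MS; bidirectional fit versus DMSO, concentrations not MTC-filtered.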

[8] = CEETOX_H295R_CORTIC_noMTC: CeeTox H295R High-throughput Steroidogenesis Assay for Corticosterone (CORTIC), maximum tolerated concentration (MTC) filtered results only (AID 2283917); details: actives raise or lower the signal
Method in brief: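 H295R, 10 uM forskolin prestim 48 h → test chem (0.1% DMSO final) 48 h → media MTBE extraction → HPLC-MS/MS corticosterone. Bidirectional fit vs DMSO baseline; no MTT-based MTC filtering.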

[9] = target: mouse Peroxisome Proliferator-activated Receptor gamma (PPARg), Pparg (gene 19016) (UniProt P37238); assay: ATG_mPPARg_XSP2: Attagene TRANS-FACTORIAL Multi-Species (XSP2) HepG2 Assay for mouse Peroxisome Proliferator-activated Receptor gamma (PPARg) (AID 2283830; active = hit-call score of the fitted dose curve at least 0.9, where 1 is the maximum;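 note: hits are gains in reporter mRNA above DMSO so AC50 marks activation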)
Chain of mouse Peroxisome Proliferator-activated Receptor gamma (PPARg), Pparg (gene 19016) (P37238 whole entry, looked up, the tested form may be a part): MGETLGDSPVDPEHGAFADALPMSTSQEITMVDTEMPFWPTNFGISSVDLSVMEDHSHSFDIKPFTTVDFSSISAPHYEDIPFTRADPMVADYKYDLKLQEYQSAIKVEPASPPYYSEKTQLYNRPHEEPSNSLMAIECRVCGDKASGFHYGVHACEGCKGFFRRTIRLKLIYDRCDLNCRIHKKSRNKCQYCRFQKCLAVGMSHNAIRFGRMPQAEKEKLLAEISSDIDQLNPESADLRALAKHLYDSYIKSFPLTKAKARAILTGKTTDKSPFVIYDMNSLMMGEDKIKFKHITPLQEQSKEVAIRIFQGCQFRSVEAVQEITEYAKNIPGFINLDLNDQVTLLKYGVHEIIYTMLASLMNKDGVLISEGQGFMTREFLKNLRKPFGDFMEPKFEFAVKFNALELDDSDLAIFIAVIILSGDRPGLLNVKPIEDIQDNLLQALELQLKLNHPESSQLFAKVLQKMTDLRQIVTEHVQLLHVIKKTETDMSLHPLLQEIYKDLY
Method in brief: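 HepG2 cells transiently transfected with GAL4-UAS reporter units for chimeric NR-Gal4 proteins including mouse PPARg, exposed 24 h; medium contained 3 nM 6-alpha-fluorotestosterone and 1.5 nM norgestrel. Reporter mRNA quantified by RT-PCR, HpaI digestion and capillary electrophoresis, vs DMSO.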

[10] = target: zebrafish Thyroid Hormone Receptor alpha (TRa), thraa (gene 30670) (UniProt Q98867); assay: ATG_zfTRa_XSP2: Attagene TRANS-FACTORIAL Multi-Species (XSP1) HepG2 Assay for zebrafish Thyroid Hormone Receptor alpha (TRa) (AID 2283832; active = hit-call score of the fitted dose curve at least 0.9, where 1 is the maximum;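 note: actives raise zebrafish TRa-Gal4 reporter transcript above DMSO baseline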)
Chain of zebrafish Thyroid Hormone Receptor alpha (TRa), thraa (gene 30670) (Q98867 whole entry, looked up, the tested form may be a part): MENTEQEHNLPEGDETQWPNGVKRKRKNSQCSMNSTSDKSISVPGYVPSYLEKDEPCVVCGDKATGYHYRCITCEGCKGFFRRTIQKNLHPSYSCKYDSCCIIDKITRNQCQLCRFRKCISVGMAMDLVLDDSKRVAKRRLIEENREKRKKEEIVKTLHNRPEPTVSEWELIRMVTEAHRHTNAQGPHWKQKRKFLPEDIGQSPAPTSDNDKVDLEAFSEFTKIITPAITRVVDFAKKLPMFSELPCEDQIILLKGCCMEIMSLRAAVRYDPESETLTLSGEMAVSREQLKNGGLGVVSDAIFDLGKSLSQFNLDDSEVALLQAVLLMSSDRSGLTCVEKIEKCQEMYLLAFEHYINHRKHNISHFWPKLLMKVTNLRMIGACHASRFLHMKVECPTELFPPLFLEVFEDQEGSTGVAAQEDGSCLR
Method in brief: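 Transient transfection of human HepG2 with GAL4-UAS reporter units, then 24 h chemical treatment. RNA isolated, reverse-transcribed, PCR-amplified, FAM-labelled, HpaI-digested and run on capillary electrophoresis. Gain-of-signal relative to DMSO.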

[11] = tested on: turtle Thyroid Hormone Receptor, alpha (TRa), gene 101949057; assay: ATG_trTRa_XSP2: Attagene TRANS-FACTORIAL Multi-Species (XSP1) HepG2 Assay for turtle Thyroid Hormone Receptor, alpha (TRa) (AID 2283834; active = hit-call score of the fitted dose curve at least 0.9, where 1 is the maximum;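 note: hits raise reporter mRNA over the DMSO baseline so AC50 marks activators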)
Method in brief: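 Readout: reporter mRNA induction, fluorescence after RT-PCR, HpaI digestion and capillary electrophoresis. Transiently transfected HepG2, exogenous NR-Gal4 chimera driving GAL4-UAS reporter, 24 h compound exposure. Activity fitted upward relative to DMSO baseline.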

[12] = target: zebrafish Thyroid Hormone Receptor beta (TRb), thrb (gene 30607) (UniProt Q9PVE4); assay: ATG_zfTRb_XSP2: Attagene TRANS-FACTORIAL Multi-Species (XSP1) HepG2 Assay for zebrafish Thyroid Hormone Receptor beta (TRb) (AID 2283836; active = hit-call score of the fitted dose curve at least 0.9, where 1 is the maximum)
Chain of zebrafish Thyroid Hormone Receptor beta (TRb), thrb (gene 30607) (Q9PVE4 whole entry, looked up, the tested form may be a part): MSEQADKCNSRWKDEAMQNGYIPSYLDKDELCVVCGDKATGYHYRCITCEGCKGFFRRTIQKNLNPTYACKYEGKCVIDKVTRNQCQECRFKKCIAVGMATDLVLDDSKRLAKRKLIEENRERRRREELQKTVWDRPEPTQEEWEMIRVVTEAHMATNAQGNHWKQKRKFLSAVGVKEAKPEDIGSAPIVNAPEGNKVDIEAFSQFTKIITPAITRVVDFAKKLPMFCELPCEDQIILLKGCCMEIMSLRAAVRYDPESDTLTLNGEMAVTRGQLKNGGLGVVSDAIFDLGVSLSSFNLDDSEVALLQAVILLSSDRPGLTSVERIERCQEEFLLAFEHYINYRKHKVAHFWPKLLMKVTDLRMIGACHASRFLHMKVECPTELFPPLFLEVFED
Method in brief: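 Human liver HepG2, transient MRTU transfection (NR-Gal4 chimeras, GAL4-UAS reporters); 24 h compound exposure; total RNA → oligo(dT) RT → PCR → 6-FAM label → HpaI cut → CE fluorescence. DMSO = negative control/baseline.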

[13] = target: frog Thyroid hormone Receptor alpha (TRa), thra-a (gene 397942) (UniProt P15204); assay: ATG_frTRa_XSP2: Attagene TRANS-FACTORIAL Multi-Species (XSP2) HepG2 Assay for frog Thyroid hormone Receptor alpha (TRa) (AID 2283839; active = hit-call score of the fitted dose curve at least 0.9, where 1 is the maximum)
Chain of frog Thyroid hormone Receptor alpha (TRa), thra-a (gene 397942) (P15204 whole entry, looked up, the tested form may be a part): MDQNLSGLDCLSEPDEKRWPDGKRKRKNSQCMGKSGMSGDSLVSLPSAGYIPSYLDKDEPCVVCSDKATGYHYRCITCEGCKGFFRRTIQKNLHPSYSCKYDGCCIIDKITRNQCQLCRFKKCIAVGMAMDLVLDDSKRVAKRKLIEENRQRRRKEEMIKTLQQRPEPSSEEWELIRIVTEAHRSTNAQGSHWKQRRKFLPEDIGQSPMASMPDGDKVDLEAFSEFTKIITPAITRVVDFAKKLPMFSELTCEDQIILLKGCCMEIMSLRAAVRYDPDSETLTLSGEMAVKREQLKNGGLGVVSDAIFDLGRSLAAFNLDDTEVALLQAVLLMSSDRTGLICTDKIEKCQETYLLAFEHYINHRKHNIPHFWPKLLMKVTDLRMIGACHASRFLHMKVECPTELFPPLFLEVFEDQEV
Method in brief: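 Read-out: fluorescent reporter-transcript fragments resolved by capillary electrophoresis after RT-PCR and HpaI cut. Human HepG2 liver cells carry a transfected frog TRα-Gal4 chimera driving a UAS reporter; 24 h exposure, DMSO baseline, positive-direction fit.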

Q: What does the source list for `O=C1OC(c2ccc(O)cc2)(c2ccc(O)cc2)c2ccccc21`?
A: AC50 [1]: 0.722 µM (active); outcome [2]: inactive

Q: For `Nc1nc(=S)c2[nH]cnc2[nH]1`, which AC50 [3] is on record?
A: Its AC50 is 44.7 µM (active).

Q: What about the AC50 [4] of the same compound?
A: Its AC50 is 72.9 µM (active).

Q: And the AC50 [5]?
A: The AC50 was 74.3 µM (active).

Q: What about the AC50 [6] of the same compound?
A: The AC50 was 77 µM (active).

Q: What about the AC50 [7] of the same compound?
A: The AC50 was 37 µM (active).

Q: What about the AC50 [8] of the same compound?
A: Its AC50 is 33.3 µM (active).

Q: Which outcome [2] does the source give for `COc1ccc(OC(F)(F)F)cc1CN[C@H]1CCCN[C@H]1c1ccccc1` here?
A: The outcome was “inactive”.

Q: With `CCC(C)N(C)C(=O)c1cc2ccccc2c(-c2ccccc2Cl)n1` (configuration not stated) as the compound, how does the AC50 [1] read?
A: The AC50 was 30 µM (active).

Q: And the outcome [2]?
A: The outcome was “inactive”.

Q: With `C=CCc1ccc(OC)c(OC)c1` as the compound, how does the outcome [3] read?
A: Its outcome is “inactive”.

Q: What about the outcome [4] of the same compound?
A: Its outcome is “inactive”.

Q: What about the outcome [5] of the same compound?
A: Its outcome is “inactive”.

Q: And the outcome [7]?
A: Its outcome is “inactive”.

Q: What about the outcome [8] of the same compound?
A: The outcome was “inactive”.

Q: Which results are given for `CCCCCCC(CCCCCCCCCCC(=O)OCC(COC(C)=O)OC(C)=O)OC(C)=O` (configuration not stated)?
A: outcome [1]: inactive; outcome [2]: inactive

Q: With `CSc1ccc(Oc2ccc(S(N)(=O)=O)cc2CN(C)C)cc1C` as the compound, how does the outcome [2] read?
A: The outcome was “inactive”.

Q: Which outcome [1] does the source give for `O=C(Oc1ccccc1)c1cccc(C(=O)Oc2ccccc2)c1` here?
A: Its outcome is “inactive”.

Q: What about the outcome [2] of the same compound?
A: Its outcome is “inactive”.

Q: What about the outcome [3] of the same compound?
A: Its outcome is “inactive”.

Q: What about the outcome [4] of the same compound?
A: Its outcome is “inactive”.

Q: What about the outcome [5] of the same compound?
A: The outcome was “inactive”.

Q: And the outcome [6]?
A: Its outcome is “inactive”.

Q: And the outcome [7]?
A: Its outcome is “inactive”.

Q: And the outcome [8]?
A: The outcome was “inactive”.

Q: Which results are given for `CC(=O)[C@@]1(O)CC[C@H]2[C@@H]3CCC4=CC(=O)CC[C@]4(C)[C@H]3CC[C@@]21C`?
A: outcome [9]: inactive; outcome [10]: inactive; outcome [11]: inactive; outcome [12]: inactive; outcome [13]: inactive

— PubChem BioAssay (EPA / NIEHS)
